TDP1 block: qHTS Assay for Inhibitors of Tyrosyl-DNA Phosphodiesterase (TDP1); AID 485290, 2010; Potency, µM (titrated, usually from 130 µM), for the others: top-dose activity change, negative = inhibition, usual class: inhibitors; recombinant TDP1, AlphaScreen DNA substrate cleavage; hit rate 0.28% among 350,000; Tyrosyl-DNA phosphodiesterase 1 (Homo sapiens), Q9NUW8; note: potency is the fitted concentration of half-maximal effect; nearly all actives have a fitted effect of over 40% in size
Target sequence (Q9NUW8 whole entry, looked up): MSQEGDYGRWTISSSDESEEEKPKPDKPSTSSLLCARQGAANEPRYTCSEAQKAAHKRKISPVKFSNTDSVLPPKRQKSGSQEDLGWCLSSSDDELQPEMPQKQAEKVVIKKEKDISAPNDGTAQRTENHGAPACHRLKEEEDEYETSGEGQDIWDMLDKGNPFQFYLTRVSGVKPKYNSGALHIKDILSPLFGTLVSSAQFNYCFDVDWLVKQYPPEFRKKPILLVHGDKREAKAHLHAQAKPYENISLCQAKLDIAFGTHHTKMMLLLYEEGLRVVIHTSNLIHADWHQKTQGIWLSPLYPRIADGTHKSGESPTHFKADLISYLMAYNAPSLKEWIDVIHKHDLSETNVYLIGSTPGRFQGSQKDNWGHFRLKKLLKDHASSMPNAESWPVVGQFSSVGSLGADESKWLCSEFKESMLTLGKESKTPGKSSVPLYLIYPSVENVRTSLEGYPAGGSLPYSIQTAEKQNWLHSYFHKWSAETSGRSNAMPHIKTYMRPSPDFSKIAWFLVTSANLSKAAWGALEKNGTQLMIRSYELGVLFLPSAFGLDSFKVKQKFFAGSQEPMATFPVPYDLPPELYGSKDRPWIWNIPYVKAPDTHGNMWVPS
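Enzyme-compound mixtures sat 15 min at room temperature, followed by a 5 min reaction with 15 nM final substrate and 10 min with AlphaScreen beads. Recombinant human Tdp1 was used at 1 nM final.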
DT40 TDP1 CPT: qHTS for Inhibitors of human tyrosyl-DNA phosphodiesterase 1 (TDP1): qHTS in cells in presence of CPT | Potency, µM (top dose mostly 46.2 µM), for inactives: at the highest dose activity change, negative = growth inhibition, most hits filed as inhibitors | AID 686979, 2013 | hit rate 12% among 420,000 | chicken DT40 Tdp1-/-;hTDP1 cells + 20 nM CPT, ATP luminescence, 48 h; note: potency is the fitted concentration of half-maximal effect; nearly all actives have a fitted effect of over 55% in size
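Chicken DT40 Tdp1-/- cells stably complemented with human TDP1 were seeded at 400 cells/well in medium containing 20 nM camptothecin, exposed to pin-transferred compounds, and grown at 37 °C for at least 48 hr. Viability was read as ATP luminescence.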
Giardia killer: Small Molecules that selectively kill Giardia lamblia: qHTS. activity change, % at 7.66 µM, hits read low. Giardia lamblia trophozoite viability. hit rate 0.15% among 340,000; in the data active = activity change below about -80%; inconclusive = between about -30% and that limit;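 note: parasites exposed to compound for two days anaerobically before the ATP read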
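Anaerobic 48 hrs incubation at 37 deg C of 100 trophozoites/well with test compounds; ATPLite 1-Step luminescence, 15-30 min RT, reports cellular ATP as viability.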
TDP1 cell noCPT: qHTS for Inhibitors of human tyrosyl-DNA phosphodiesterase 1 (TDP1): qHTS in cells in absence of CPT. DT40 Tdp1-/- hTDP1 cells, no CPT, ATP luminescence, 48 h. Potency, µM (highest dose often 46.2 µM), for the others: at the highest dose activity change, negative = growth inhibition, usual class: inhibitors. AID 686978, 2013. hit rate 15% among 420,000; note: potency is the fitted concentration of half-maximal effect; nearly all actives have a fitted effect of over 55% in size
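No-CPT arm: Tdp1-/-;hTDP1 DT40 cells (400/well) plus compounds, incubated ≥48 hr at 37 °C. Readout CellTiter-Glo luminescence.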
ELG1 DNA repair: qHTS screen for small molecules that inhibit ELG1-dependent DNA repair in human embryonic kidney (HEK293T) cells expressing luciferase-tagged ELG1; AID 504467, 2011; hit rate 2.3% among 330,000; Potency, µM (series often up to 46.1 µM), inactives show at the highest dose activity change, negative = inhibition, most hits filed as inhibitors; HEK293T ELG1-luciferase reporter, luminescence, 16 h; DNA damage induced by 5-fluorouridine; note: potency is the fitted concentration of half-maximal effect; nearly all actives have a fitted effect of over 55% in size
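DMSO vehicle served as the neutral condition. Each well held 2,000 cells given 5-fluorouridine plus compound; after 16 hr at 37 °C/5% CO2, ONE-Glo was added and luciferase measured 30 min later.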
IL1B secr inh: qHTS for Inhibitors of Inflammasome Signaling: IL-1-beta AlphaLISA Primary Screen | activity change, % at 57.5 µM | hit rate 4.7% among 360,000 | AID 743279, 2014 | THP-1 LPS/ATP IL-1B secretion, AlphaLISA, 16 h; active compounds read low; in the data active = activity change below about -50%; inconclusive = mostly about -30% to -49%
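Secreted IL-1B measured by AlphaLISA bead assay after 16 h compound exposure of THP-1 cells; compounds (final up to 57.5 uM) added 1 h before LPS (250 ng/mL) and ATP (1.25 mM) stimulation; lower signal means less secretion.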
The depositor's hits bear a star; ? = inconclusive; / = not tested or not shown; [ ] = dose if it differs, or a comment. Sampled rows, rich in hits. Any-hit rate of the full collection: about 19%. Unless noted, calls come from the whole dose curve; as a rule, active = well fitted curve in the direction sought with a large enough effect; inconclusive = small, poorly fitted or top-dose-only effect, or another doubt; inactive = no such curve, though single readings can be large; an effect the other way counts as inactive or inconclusive. % is set by controls: 0 for no effect and ±100 for the full control effect.

SMILES	TDP1 block	DT40 TDP1 CPT	Giardia killer	TDP1 cell noCPT	ELG1 DNA repair	IL1B secr inh
O=C(c1ccco1)N1N=C(c2ccco2)CC1c1ccc(Cl)cc1Cl (centres undefined)	-3.2%[56.1 µM]	?	-0.8	?	14.9%	2.2
O=C(CCCN1C(=O)c2cccc3cccc(c23)C1=O)N1CCN(c2ccc(F)cc2)CC1	7.2%	?	0.9	16.4µM*	?	-53.5*
CCOc1ccc(NC(c2ccc(Cl)cc2)c2nnc(-c3cccc(F)c3)o2)cc1 (centres undefined)	5.0%	?	/	-28.2%	/	/
CCc1c(C)c2ccc(O)c(CN3CCN(c4ccc(F)cc4)CC3)c2oc1=O	5.7%	20.6µM*	/	?	/	/
O=C(Nc1ccc(CN2CCS(=O)(=O)CC2)cc1)c1ccc(C(F)(F)F)cc1	0.0%	?	-20.6	20.6µM*	-10.1%	-19.8
COCCn1c(=O)c(-c2cn(C)c3ccccc23)nc2cncnc21	/	1.5%	/	-13.3%	/	/
Cc1cc(C)cc(C(=O)Oc2cc(C)[nH]c(=O)c2[N+](=O)[O-])c1	5.1%	-13.7%	15.0	-18.9%	4.5%	2.7
CCn1c2ccccc2c2cc(NC(=O)c3ccc(Br)o3)ccc21	-1.5%	?	12.0	?	-6.3%	?
Cn1cc(-c2nc3cnc(N4CCNCC4)nc3n(-c3ccccc3)c2=O)c2ccccc21	/	1.0%	/	5.2%	/	/
O=C(c1cc(-c2ccco2)nn1-c1cccc(Cl)c1)N1CCCCC1	-11.1%	16.4µM*	5.3	16.4µM*	-12.3%	0.0
CN=c1scc(-c2ccco2)n1/N=C/c1ccc(O)c(O)c1	7.9%	4.61µM*	-26.8	9.2µM*	?	47.1
c1ccc(CCn2nnnc2C(c2cccs2)N2CCOCC2)cc1 (centres undefined)	7.0%	2.9%	0.8	-17.0%	1.1%	5.4
Nc1cc(-c2ccccc2)c[nH]c1=O	3.1%	/	/	/	/	/
CCOc1ccc(CCNC(=O)Cn2ccc3cc(S(=O)(=O)N4CCCC4)ccc32)cc1	3.9%	?	4.9	?	-6.9%	23.1
CC(C)(C)OC(=O)COc1cc(O)c2c(=O)cc(-c3ccccc3)oc2c1	5.5%	?	-16.2	-27.5%	-25.2%	0.0
C[C@H](NC(=O)c1ccc(Cl)cc1)C(=O)OCn1nnc2ccccc2c1=O	0.2%	?	12.0	-24.0%	13.8%	3.3
CSc1ccc(C(=O)C2CCCN(C(=O)c3cccnc3SC)C2)cc1 (centres undefined)	3.0%	?	-1.7	16.4µM*	-18.1%	52.6
COc1cc(C(=O)N(Cc2cc3cc(C)ccc3[nH]c2=O)CC2CCCO2)cc(OC)c1OC (centres undefined)	-1.0%	-18.6%	3.1	0.8%	?	25.8
COc1ccccc1CN1C[C@@H]2C[C@@H](c3ccccc3C)N3CCC[C@@]23C1=O	2.7%	?	1.3	29.1µM*	10.8%	-19.0
COc1ccc(-c2csc(NC(=O)CSC(C)C(=O)Nc3cc(C)on3)n2)cc1OC (centres undefined)	2.9%	18.4µM*	-19.4	10.3µM*	?	16.2
CCCCCCCN1CCN=C1Nc1ccccc1	-5.2%	23.1µM*	-4.3	25.9µM*	-9.9%	?
Cc1noc(C)c1C(=O)OCC(=O)Nc1ccc(S(N)(=O)=O)cc1	-8.0%	-1.4%	12.2	4.4%	18.9%	0.0
O=C(CS(=O)c1ccccc1[N+](=O)[O-])Oc1ccc(Br)cc1 (centres undefined)	/	-19.3%	-18.5	-16.7%	-3.1%	-62.4*
COc1cccc(CN(C)C[C@H]2OCc3cnnn3CCCC(=O)N([C@@H](C)CO)C[C@@H]2C)c1	/	2.7%	/	4.8%	/	19.5
Cc1cc2c(c3oc(=O)c4ccccc4c13)CN(Cc1ccc(F)cc1)CO2	8.6%	?	/	?	/	/
SMILES	TDP1 block	DT40 TDP1 CPT	Giardia killer	TDP1 cell noCPT	ELG1 DNA repair	IL1B secr inh
COc1ccccc1-c1csc(C(C)(NC(C)=O)c2ccccc2)n1 (centres undefined)	/	16.4µM*	/	?	/	0.0
COc1ccc(-c2csc(NC(=O)CSc3ccc(Br)cc3)n2)c(OC)c1	7.9%	18.4µM*	-7.1	16.4µM*	-10.2%	-1.1
CCCCCOc1ccc(C(=O)C(c2ccccc2)N2CCOCC2)cc1 (centres undefined)	6.5%[56.1 µM]	20.6µM*	9.9	?	-19.2%	?
C=CCn1c(C)cc(C(=O)CSc2nc3ccccc3c(=O)[nH]2)c1C	1.0%	16.4µM*	-18.3	20.6µM*	?	-19.0
O=C(c1ccccc1O)N(Cc1ccco1)Cc1cccs1	-0.2%	/	/	/	/	/
COC(=O)c1c(N)c2ccccc2[nH]c1=O	6.3%	-5.6%	11.2	-7.5%	-2.4%	-2.1
CCOc1ccc(NC(=O)c2c(NC(=O)c3cccs3)sc3c2CCC(C(C)(C)C)C3)cc1 (centres undefined)	/	-17.1%	/	-15.3%	/	/
Cc1ccc(-c2noc(CN3CCN(C(c4ccccc4)c4ccccc4)CC3)n2)cc1	2.0%	?	-15.2	?	-10.4%	2.0
CCOC(=O)C1C(=O)NC(SCC(=O)Nc2nccs2)=C(C#N)C1c1ccccc1OCC (centres undefined)	4.9%	?	-0.7	13µM*	-16.4%	-6.1
COc1cc(/C=C/C(O)=C/C(=O)/C=C/c2ccc(O)cc2)ccc1O	3.0%	18.4µM*	-6.2	?	?	-97.1*
Cc1nn(-c2ccccc2)c(C)c1C(=O)OCC(=O)Nc1ccccc1F	-0.1%	?	7.9	-18.3%	?	-14.6
CC1CN(C)C(C)CC1OC(=O)C(c1ccccc1)c1ccccc1 (centres undefined)	/	?	-14.6	23.1µM*	/	?
CCOc1ccc(/C=C/C(=O)c2c(O)c3ccccc3oc2=O)cc1	3.2%	-12.2%	-18.2	-2.0%	15.1%	-6.5

Compound activity as filed in PubChem.
